Holding throughout (set-up): scale not given: direction of the effect not stated beside the values
For test [1], the target named is Protein translocase subunit SecA (Escherichia coli (strain K12)) (UniProt P10408). The test can be described thus: Assay to Identify E. coli SecA ATPase Inhibitors. The class given is functional. The conditions noted are these: 30 µM.
For test [2], the target named is T1, Ubiquitin-activating enzyme e1, putative (Leishmania donovani (strain BPK282A1)) (UniProt E9BSI1).
T1 sequence (whole entry): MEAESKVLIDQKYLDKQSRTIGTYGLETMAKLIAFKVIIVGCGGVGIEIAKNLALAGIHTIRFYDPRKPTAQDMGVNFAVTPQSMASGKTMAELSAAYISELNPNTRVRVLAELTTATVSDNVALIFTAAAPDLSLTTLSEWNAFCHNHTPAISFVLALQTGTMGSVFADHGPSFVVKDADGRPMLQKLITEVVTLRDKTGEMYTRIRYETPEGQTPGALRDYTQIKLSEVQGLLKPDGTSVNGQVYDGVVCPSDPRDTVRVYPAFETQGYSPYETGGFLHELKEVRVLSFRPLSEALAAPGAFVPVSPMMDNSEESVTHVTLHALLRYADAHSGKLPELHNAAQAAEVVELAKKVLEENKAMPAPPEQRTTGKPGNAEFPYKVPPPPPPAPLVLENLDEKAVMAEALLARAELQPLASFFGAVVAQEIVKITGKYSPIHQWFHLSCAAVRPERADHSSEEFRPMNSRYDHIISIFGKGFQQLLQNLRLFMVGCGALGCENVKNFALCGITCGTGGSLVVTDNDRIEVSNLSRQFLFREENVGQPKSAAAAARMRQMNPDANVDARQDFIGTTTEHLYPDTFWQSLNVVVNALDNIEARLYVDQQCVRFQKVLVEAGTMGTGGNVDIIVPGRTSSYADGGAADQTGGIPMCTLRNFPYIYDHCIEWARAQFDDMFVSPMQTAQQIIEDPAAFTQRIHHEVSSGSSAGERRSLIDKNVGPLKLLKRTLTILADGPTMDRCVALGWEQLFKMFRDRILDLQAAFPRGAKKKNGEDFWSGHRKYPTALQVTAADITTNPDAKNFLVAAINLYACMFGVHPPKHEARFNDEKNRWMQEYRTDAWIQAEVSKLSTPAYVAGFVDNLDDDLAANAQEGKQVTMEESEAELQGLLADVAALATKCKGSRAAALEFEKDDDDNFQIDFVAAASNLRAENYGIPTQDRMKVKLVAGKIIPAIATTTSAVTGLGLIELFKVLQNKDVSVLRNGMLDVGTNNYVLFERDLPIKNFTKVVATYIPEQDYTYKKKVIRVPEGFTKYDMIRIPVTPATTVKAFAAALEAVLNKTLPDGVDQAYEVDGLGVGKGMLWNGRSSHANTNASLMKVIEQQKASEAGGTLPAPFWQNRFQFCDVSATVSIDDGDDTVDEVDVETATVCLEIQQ
Briefly: Leishmania donovani Ubiquitin Activating Enzyme (LdE1). It counts as functional. The conditions noted are these: 30 µM.

The target of test [3] is AMP-activated protein kinase, AMPK (Homo sapiens) (UniProt P54646+O43741+P54619+Q9UGJ0+Q9Y478+Q13131+Q9UGI9). The test can be described thus: AMP-dependent Kinase enzyme assay. An in vitro enzyme assay that detects ADP turnover that is directly proportional to AMPK activity. This uses naive AMPK that is activated during the assay with MK-8722. The class given is functional. The conditions noted are these: 30 µM.

In test [4] the target is Sialic acid-binding Ig-like lectin 9 (Homo sapiens) (UniProt Q9Y336). Briefly: Hs-Siglec9 ALPHAscreen SOP 20170721. The conditions noted are these: 10 µM. A general note: Bead proximity is the source of the signal in Alpha formats.
For the next test, the system named is Trypanosoma cruzi. The test can be described thus: Trypanosoma cruzi phosphomannomutase and mannose-1-phosphate guanylyltransferase assay. It counts as functional. The conditions noted are these: 10 µM.
The target in test [5] is T2, Arginase-2, mitochondrial (Homo sapiens) (UniProt P78540).
T2 sequence (whole entry): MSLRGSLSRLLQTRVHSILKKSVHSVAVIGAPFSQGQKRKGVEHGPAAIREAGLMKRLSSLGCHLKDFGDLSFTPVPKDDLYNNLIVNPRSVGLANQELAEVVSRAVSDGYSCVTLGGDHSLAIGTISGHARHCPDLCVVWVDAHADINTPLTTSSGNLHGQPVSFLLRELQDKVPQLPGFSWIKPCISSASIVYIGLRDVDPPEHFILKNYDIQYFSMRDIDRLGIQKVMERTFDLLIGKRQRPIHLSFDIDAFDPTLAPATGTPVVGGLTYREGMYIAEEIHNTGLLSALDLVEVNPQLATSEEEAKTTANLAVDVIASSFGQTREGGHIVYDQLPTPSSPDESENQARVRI
The test can be described thus: in vitro enzyme assay to detect the production of urea directly proportional to the activity of Arginase II. Further: in the data most compounds retested in dose-response had high values. It counts as functional. The note with it: 33.3 µM.

The target of test [6] is T3, Proteasome subunit beta (Trypanosoma cruzi) (UniProt O96673).
T3 sequence (whole entry): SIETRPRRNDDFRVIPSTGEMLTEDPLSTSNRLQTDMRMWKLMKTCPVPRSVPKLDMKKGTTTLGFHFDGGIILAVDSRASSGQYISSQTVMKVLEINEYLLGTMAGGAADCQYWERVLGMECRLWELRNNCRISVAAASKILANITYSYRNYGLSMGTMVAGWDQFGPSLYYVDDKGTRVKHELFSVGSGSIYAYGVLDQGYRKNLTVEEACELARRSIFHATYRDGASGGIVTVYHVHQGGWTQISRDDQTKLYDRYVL
The test can be described thus: Trypanosoma cruzi proteasome chymotrypsin-like activity (TcProtChymo) assay. Further: in the data most compounds retested in dose-response had high values. It counts as functional. The note with it: 9.37 µM.

A further test is filed under the species Homo sapiens. The test can be described thus: To identify inhibition of the IFN signalling (Jak-Stat) pathway via expression of an eGFP reporter gene under the control of an IFN-stimulated response element (ISRE) containing MxA promoter. It counts as functional. The conditions noted are these: 30 µM.
Test [7] has as its target T4, Tyrosyl-tRNA synthetase, putative (Trypanosoma cruzi (strain CL Brener)) (UniProt Q4DSP6).
T4 sequence (whole entry): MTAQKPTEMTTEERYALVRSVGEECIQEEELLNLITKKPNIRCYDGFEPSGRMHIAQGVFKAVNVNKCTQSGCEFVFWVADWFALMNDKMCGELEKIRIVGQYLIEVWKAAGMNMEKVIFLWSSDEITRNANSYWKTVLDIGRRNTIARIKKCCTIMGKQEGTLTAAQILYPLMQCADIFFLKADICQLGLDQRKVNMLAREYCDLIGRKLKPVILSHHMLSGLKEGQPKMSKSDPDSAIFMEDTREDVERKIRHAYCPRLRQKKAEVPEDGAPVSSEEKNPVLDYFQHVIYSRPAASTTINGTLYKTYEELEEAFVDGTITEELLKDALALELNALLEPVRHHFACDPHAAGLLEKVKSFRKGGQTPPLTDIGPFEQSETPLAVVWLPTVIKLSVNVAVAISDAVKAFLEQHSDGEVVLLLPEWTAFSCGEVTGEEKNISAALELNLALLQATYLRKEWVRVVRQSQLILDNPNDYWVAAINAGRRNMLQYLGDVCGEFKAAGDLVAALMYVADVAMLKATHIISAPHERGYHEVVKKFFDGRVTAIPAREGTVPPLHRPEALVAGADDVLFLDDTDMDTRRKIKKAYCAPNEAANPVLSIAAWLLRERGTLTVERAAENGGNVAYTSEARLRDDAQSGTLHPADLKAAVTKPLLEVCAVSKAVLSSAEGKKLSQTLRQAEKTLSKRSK
The test can be described thus: Trypanosoma cruzi tyrosyl tRNA synthetase (TcYRS) _High Tyrosine SOP. Further: in the data most compounds retested in dose-response had high values. The note with it: 30 µM. It counts as functional.

The target of test [8] is T4, Tyrosyl-tRNA synthetase, putative (Trypanosoma cruzi (strain CL Brener)). Briefly: Trypanosoma cruzi tyrosyl tRNA synthetase (TcYRS) SOP. It counts as functional. The note with it: 30 µM.
Test [9] deals with Chromo domain-containing protein 1 (Saccharomyces cerevisiae (strain ATCC 204508 / S288c) (Baker's yeast)) (UniProt P32657). Briefly: ScCHD-1 Enzyme Inhibition Assay. Further: in the data most compounds retested in dose-response had high values. The note with it: 30 µM. It counts as functional.

For some of these results: Measured potencies and affinities stand elsewhere.

Chain of Chromo domain-containing protein 1 (Saccharomyces cerevisiae (strain ATCC 204508 / S288c) (Baker's yeast)) (P32657 whole entry, the tested form may be a part): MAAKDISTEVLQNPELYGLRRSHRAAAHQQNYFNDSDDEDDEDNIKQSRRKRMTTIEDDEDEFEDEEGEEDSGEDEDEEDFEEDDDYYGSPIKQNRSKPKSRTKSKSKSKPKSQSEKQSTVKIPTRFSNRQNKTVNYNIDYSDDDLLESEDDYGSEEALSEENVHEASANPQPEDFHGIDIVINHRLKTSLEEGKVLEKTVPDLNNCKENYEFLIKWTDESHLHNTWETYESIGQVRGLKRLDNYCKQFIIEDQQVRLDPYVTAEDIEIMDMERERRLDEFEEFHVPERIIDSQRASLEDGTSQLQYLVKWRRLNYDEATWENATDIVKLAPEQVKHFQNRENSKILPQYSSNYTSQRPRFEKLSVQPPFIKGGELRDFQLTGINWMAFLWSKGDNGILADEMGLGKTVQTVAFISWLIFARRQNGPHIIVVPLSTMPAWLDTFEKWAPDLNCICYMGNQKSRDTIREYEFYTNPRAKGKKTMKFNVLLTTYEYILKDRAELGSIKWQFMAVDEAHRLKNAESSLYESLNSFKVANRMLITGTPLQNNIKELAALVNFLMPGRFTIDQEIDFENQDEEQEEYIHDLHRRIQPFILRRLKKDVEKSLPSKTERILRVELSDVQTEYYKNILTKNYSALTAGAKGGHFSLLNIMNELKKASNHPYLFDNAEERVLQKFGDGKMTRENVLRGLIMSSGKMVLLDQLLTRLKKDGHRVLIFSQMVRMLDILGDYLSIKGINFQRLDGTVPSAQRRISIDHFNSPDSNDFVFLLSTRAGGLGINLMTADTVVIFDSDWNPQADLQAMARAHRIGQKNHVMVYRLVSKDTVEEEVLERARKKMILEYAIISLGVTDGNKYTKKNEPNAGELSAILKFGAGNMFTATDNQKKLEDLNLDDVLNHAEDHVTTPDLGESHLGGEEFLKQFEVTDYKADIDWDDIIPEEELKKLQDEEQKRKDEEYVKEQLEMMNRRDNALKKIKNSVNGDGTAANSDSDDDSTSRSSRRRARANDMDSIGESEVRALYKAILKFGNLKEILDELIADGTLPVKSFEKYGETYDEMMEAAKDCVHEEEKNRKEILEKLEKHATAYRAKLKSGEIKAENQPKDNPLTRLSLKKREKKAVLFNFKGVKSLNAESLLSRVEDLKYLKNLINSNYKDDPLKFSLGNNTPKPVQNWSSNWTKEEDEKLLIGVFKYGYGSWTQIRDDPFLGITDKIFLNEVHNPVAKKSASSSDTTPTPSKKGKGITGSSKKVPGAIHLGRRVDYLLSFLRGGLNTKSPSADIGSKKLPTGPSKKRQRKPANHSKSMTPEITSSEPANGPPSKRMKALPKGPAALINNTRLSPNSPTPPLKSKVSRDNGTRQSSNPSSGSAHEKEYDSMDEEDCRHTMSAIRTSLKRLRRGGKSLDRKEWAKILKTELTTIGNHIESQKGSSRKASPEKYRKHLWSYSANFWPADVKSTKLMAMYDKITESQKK
Chain of Sialic acid-binding Ig-like lectin 9 (Homo sapiens) (Q9Y336 whole entry): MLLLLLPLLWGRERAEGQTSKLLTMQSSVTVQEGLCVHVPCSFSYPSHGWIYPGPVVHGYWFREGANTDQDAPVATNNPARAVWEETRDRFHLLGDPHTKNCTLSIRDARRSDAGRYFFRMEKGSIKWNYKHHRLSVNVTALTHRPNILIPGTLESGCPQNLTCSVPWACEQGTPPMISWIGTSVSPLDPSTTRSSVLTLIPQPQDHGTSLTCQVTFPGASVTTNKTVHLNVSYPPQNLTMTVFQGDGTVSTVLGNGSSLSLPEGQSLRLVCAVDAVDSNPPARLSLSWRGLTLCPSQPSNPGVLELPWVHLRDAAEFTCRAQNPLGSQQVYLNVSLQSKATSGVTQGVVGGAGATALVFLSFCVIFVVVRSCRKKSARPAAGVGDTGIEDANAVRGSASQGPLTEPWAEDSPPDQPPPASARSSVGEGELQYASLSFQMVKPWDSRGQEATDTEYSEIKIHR
Chain of Protein translocase subunit SecA (Escherichia coli (strain K12)) (P10408 whole entry): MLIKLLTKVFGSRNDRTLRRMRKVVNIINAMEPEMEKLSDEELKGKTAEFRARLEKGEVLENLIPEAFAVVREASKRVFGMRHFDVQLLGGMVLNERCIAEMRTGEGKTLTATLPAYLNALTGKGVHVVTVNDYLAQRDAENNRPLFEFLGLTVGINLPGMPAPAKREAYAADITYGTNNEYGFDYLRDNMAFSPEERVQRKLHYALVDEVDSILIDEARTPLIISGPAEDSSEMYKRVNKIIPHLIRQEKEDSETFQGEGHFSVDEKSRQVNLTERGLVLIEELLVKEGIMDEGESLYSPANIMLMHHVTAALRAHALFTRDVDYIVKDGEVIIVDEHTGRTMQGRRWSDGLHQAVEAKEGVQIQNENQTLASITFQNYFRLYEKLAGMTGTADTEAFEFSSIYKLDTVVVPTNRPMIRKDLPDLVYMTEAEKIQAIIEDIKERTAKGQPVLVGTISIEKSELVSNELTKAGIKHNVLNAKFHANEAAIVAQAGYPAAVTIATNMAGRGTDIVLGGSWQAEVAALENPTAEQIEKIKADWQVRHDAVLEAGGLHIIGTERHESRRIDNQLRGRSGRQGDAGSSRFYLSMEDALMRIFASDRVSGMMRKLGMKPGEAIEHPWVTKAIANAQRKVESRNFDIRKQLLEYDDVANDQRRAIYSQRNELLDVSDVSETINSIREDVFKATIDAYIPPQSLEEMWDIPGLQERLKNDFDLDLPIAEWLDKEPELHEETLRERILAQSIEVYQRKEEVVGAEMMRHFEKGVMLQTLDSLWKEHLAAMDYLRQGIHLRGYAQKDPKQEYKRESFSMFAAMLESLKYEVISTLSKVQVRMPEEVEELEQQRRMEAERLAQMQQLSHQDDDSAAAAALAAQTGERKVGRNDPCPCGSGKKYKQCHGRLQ

As for `O=C(NCC1CC1)[C@H]1C[C@@H]2CCN(Cc3nccs3)C[C@@H]2O1`, the Percent Effect in [1] is -2.59%; in test [2] it was 8.11%; in test [3], 5.76%; in test [4] it was -2.2%; in the test with Trypanosoma cruzi, 4.4%; in test [5] it was -2.23%. The Percent Effect in test [6] amounted to 20.7%; in the test listed under Homo sapiens it was 17.8%; in test [7], 8.65%; in [8], 15.4%; in test [9] it was 2.01%.
Take `Cc1ccc(N2CC3(CCN(c4nccs4)C3)C2)nn1`: the Percent Effect in test [1] was 0.227%; in [2] it was 2.74%; in [3], 1.72%; in test [4], 6.68%; in the test on Trypanosoma cruzi, -0.794%; in test [5] it was 0.798%. The Percent Effect in test [6] was found to be 14%; in the test listed under Homo sapiens it was 0.564%; in test [7], 5.21%; in test [8] it was 11.1%; in test [9], 0.982%.
`CCOc1ncccc1C(=O)N1CCCCC1c1nccs1` (stereo unspecified): the Percent Effect in [1] is -4.08%; in test [2], 2.7%; in test [3] it was -17.5%; in test [4], 15.7%; in the test on Trypanosoma cruzi it was 2.55%; in test [5], -7.62%. In addition, the Percent Effect is -2.7% in test [6]; 10.1% in the test listed under Homo sapiens; 4.43% in test [7]; 11.1% in test [8]; -9.25% in test [9].
As to `CC(C)CNC(=O)[C@H]1CCS(=O)(=O)[C@@H]2CN(Cc3ccc(Cl)cc3)C[C@H]12`, the Percent Effect was -2.67% in [1]; 2.7% in [2]; -1.66% in [3]; -4.02% in test [4]; 1.17% with Trypanosoma cruzi; 2.5% in test [5]. Also, the Percent Effect in test [6] was 22.7%; in the test listed under Homo sapiens it was -6.94%; in [7], 11.9%; in test [8] it was 13.4%; in test [9], -1.05%.
On to `COCC(C)(O)CNC(=O)COc1ccccc1OC` (stereo unspecified), for which the Percent Effect in test [1] was -1.78%; in test [2] it was 2.74%; in [3], 6.7%; in test [4], -4.63%; in the test on Trypanosoma cruzi it was -4.31%; in [5], 2.27%. Moreover, the Percent Effect in test [6] was 8.52%; in the test listed under Homo sapiens it was 1.8%; in [7], 5.38%; in test [8], 7.5%; in [9] it was -3.71%.
Consider `CCc1nc2n(n1)CC(NCC(=O)Nc1nccs1)CC2` (stereo unspecified), for which the Percent Effect was -2.54% in test [1]; -2.53% in [2]; -11.6% in [3]; -5.43% in test [4]; -5.95% in the test on Trypanosoma cruzi; -1.9% in [5]. Moreover, the Percent Effect is -0.737% in [6]; 15.1% in the test listed under Homo sapiens; 2.46% in test [7]; -8.86% in test [8]; -2.63% in test [9].
On to `c1cc(CNCc2ccc3c(c2)CCO3)cc(N2CCOCC2)n1`, for which the Percent Effect is -6.07% in test [1]; 5.41% in test [2]; -3.9% in test [3]; -3.3% in [4]; -3.03% in the test on Trypanosoma cruzi; 0.744% in test [5]. Besides, the Percent Effect in test [6] was 6.27%; in the test listed under Homo sapiens, 2.63%; in test [7] it was 2.15%; in [8], 6.17%; in [9], -4.71%.
With `CCCc1n[nH]c(C2CN(C(=O)c3cc(F)ccc3OC)CCO2)n1` (stereo unspecified), the Percent Effect was -5.9% in test [1]; 7.89% in test [2]; -0.379% in test [3]; 3.53% in test [4]; 2.33% in the test with Trypanosoma cruzi; -2.52% in [5]. For the same molecule, the Percent Effect in test [6] is 3.3%; in the test filed under Homo sapiens, -17.2%; in test [7] it was 6.4%; in test [8] it was 11.1%; in test [9] it was -4.7%.
`Cc1ncc(CNC(=O)Nc2cc(C(F)(F)F)c[nH]c2=O)s1`: the Percent Effect in test [1] was -6.87%; in [2], -1.39%; in [3], -10.2%; in [4], -4.64%; with Trypanosoma cruzi, -5.34%; in test [5], 2.65%. For the same molecule, the Percent Effect was 18.2% in test [6]; -11.2% in the test listed under Homo sapiens; -1.05% in [7]; -2.56% in test [8]; 0.478% in [9].
For the molecule `CCn1cc2c(n1)CN(C(=O)c1ccncc1)CC2COCC1CC1` (stereo unspecified), the Percent Effect in [1] is 1.97%; in [2] it was 13.3%; in [3], -0.804%; in test [4], 23.2%; in the test with Trypanosoma cruzi, -1.74%; in test [5] it was -23.5%. Besides, the Percent Effect in test [6] was 20.9%; in the test listed under Homo sapiens it was -8.6%; in test [7] it was 3.12%; in test [8], 20%; in test [9], -6.15%.
Regarding `COc1cc(C)sc1C(=O)N1CC(c2cccnc2)C1`, the Percent Effect in test [1] is -4.73%; in [2], 2.7%; in [3], 4.4%; in [4] it was -2.39%; with Trypanosoma cruzi, -3.86%; in [5], -1.91%. Further, the Percent Effect in test [6] was 9.65%; in the test filed under Homo sapiens, -1.77%; in [7], 1.59%; in test [8] it was 9.76%; in [9] it was -1.11%.

The record behind these values is ChEMBL document CHEMBL3988442, “University of Dundee, Small-Polar-MMV Screening Library” (2021).
